Screening results (PubChem)
Compounds with a hit are over-represented: about 7.4% of the library has one in this group of screens.
FXIa inh mix: FXIa protease inhibitors in compound pools, primary screen, biochemical, 10-compound mixtures; Coagulation factor XI (Homo sapiens), P03951; purified FXIa, fluorogenic substrate, pooled mixtures; inhibition, % at 5 µM; 62,000 tested, 0.19% active; AID 680, 2007;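 further: each value is inhibition by a whole ten-compound pool holding the compound; 0% = enzyme with no mixture and 100% = wells lacking enzyme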
FXIIa mix inh: human factor XIIa inhibitors, primary screen, biochemical, pooled compound mixtures, fluorogenic substrate; 62,000 tested, 0.2% active; purified FXIIa; Coagulation factor XII (Homo sapiens), P00748; inhibition, % at 5 µM;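 further: 0% = enzyme without compound and 100% = no enzyme blank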
hDAT+cocaine: changed hDAT dopamine uptake under cocaine IC80, either direction, primary screen, cocaine antagonist project, cell-based, LLC-PK1 hDAT, [14C]-dopamine uptake, MLSMR | Sodium-dependent dopamine transporter (Homo sapiens), Q01959 | LLC-PK1 hDAT cells, [14C]-dopamine uptake with cocaine IC80; actives deviate in either direction | B-score at 10 µM | 110,000 tested, 1.3% active | AID 449768, 2010;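 active means Z score or B-score, a plate-position-corrected score, falls beyond the plate's 99.7% confidence bounds, in either direction; inactive means both scores lie inside the 99.7% bounds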;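 further: scored against the spread of the other compound wells on the same plate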
D1 allo mod: D1 CRE-luciferase signal change, two-sided – cell-based, HEK293 D1, dopamine EC30, D1 allosteric modulator project, primary screen. D(1A) dopamine receptor (Homo sapiens), P21728. dopamine EC30 potentiation; actives deviate in either direction. B-score at 10 µM. 58,000 tested, 5.9% active. AID 641, 2007;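 active means luminescence count or its row- and column-corrected plate score outside the 99.7% band of the plate's sample wells, on either side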
M1 ag: M1 muscarinic receptor agonists, primary screen, CHO-M1 cells, Fluo-4 calcium, agonist mode; Muscarinic acetylcholine receptor M1; Fluo-4 calcium fluorescence; stronger effect = higher value; B-score at 10 µM; 64,000 tested, 3% active;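 active means fluorescence rise, raw or as B-score row- and column-corrected plate score, outside the 99.7% band of its plate's samples, either direction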
M1 antagonist: antagonists of rat M1 muscarinic receptor. 64,000 tested, 3.4% active. B-score at 10 µM. CHO-M1 cells, Fluo-4 calcium, ACh EC80 antagonist mode; stronger effect = lower value. AID 628, 2007. Muscarinic acetylcholine receptor M1 (Rattus norvegicus), P08482;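 active means calcium fluorescence response, raw or row-and-column corrected B-score, differing from the plate sample mean either way at a set confidence level, mostly lower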
Target sequence (P08482 whole entry, looked up): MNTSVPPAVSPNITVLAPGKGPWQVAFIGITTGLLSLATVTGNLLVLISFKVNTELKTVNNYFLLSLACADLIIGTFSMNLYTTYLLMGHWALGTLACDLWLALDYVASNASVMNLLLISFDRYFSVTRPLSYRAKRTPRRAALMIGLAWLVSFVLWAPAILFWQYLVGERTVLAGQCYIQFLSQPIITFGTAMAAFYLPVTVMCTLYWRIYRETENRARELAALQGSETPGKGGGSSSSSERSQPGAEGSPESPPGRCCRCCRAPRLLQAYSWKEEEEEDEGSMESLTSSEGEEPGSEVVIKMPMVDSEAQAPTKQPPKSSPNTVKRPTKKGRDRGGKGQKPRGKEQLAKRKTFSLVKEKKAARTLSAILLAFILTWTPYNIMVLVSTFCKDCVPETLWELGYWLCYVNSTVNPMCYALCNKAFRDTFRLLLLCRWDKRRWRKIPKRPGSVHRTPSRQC
D1 PAM confirm: D1 receptor positive allosteric modulators, retest, confirmation, cell-based, HEK293 D1, CRE-luciferase, duplicate | dopamine EC30 potentiation; stronger effect = higher value | luminescence at 10 µM | shares compounds with D1 allo mod | 2,200 tested, 88% active;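 active means luminescence in either of two replicates above the same-plate mean plus 3 SD of the low-dose dopamine control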
D1 no dopamine: D1 receptor agonism without dopamine, confirmation, mechanism study for D1 allosteric modulator project, cell-based, HEK293 D1, CRE-luciferase, secondary assay 1; shares compounds with D1 allo mod; luminescence, no dopamine; stronger effect = higher value; luminescence at 10 µM; 1,900 tested, 0.8% active; AID 646, 2007; in the data active means luminescence above about 3900
Isoprot counter: counter-screen for D1 modulators: isoproterenol response in HEK293 cells; shares compounds with D1 allo mod; HEK293 D1 CRE-luciferase, isoproterenol EC30 counter-screen; calls only at 10 µM; 2,200 tested, 63% active;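 active means luminescence in either replicate above plate mean of wells with a partly effective reference agonist dose plus 3 SD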;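 further: isoproterenol raises cAMP through native beta-adrenoceptor Gs so signal bypasses D1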
* = called active by the depositor; i = inactive; / = no result given; + = active, no number. Unless noted, no stated cut-off is given here; in the data, active means inhibition above about 20% (passing the limit was not always enough); inactive means the rest.

SMILES | FXIa inh mix | FXIIa mix inh | hDAT+cocaine | D1 allo mod | M1 ag | M1 antagonist | D1 PAM confirm | D1 no dopamine | Isoprot counter
Cc1ccc(C(=O)c2cc3ccccc3o2)cc1C | / | / | 0.0748 | / | / | / | / | / | /
O=C(COc1ccccc1)Nc1ccccc1N1CCCCC1 | -0.5 | 4.3 | 0.311 | 3.41* | 0.401 | 0.175 | 5352 | / | i
O=C(Nc1ccccc1C(=O)NCc1ccco1)c1ccccc1 | -2.1 | -1.8 | -0.275 | 5.3* | 0.935 | -0.654 | 10828* | / | +
CC1(C)Cc2c(sc3c2c(=N)n(Cc2ccco2)c(=O)n3Cc2ccc(Cl)cc2)CO1 | 2.9 | 6.1 | 0.725 | 24.5* | 0.00309 | -0.0483 | 24660* | 1604 | +
c1ccc(OCc2nnc3sc(-c4cccs4)nn23)cc1 | 6.4 | 2.7 | 0.381 | 6.41* | -0.222 | -0.0359 | 15144* | 1772 | +
NS(=O)(=O)c1ccc(CCNC2CC(=O)N(CCc3ccccc3)C2=O)cc1 (configuration not stated) | 4.3 | 4.0 | 0.192 | 2.27* | 0.138 | 0.281 | 4996 | 1548 | i
CSc1nc2oc3c(c2c2nncn12)CC(C)(C)SC3 | 6.8 | 2.0 | -0.00608 | 5.71* | 0.0295 | -0.0124 | 9128* | 1480 | i
CCC(C)Nc1nc(OC)nc(N(C)C#N)n1 (configuration not stated) | / | / | 0.192 | 6.86* | -0.0389 | 0.00466 | 12160* | 2240 | i
CC(C)C(=O)Nc1cccc(C(=O)Nc2nnc(C(C)C)s2)c1 | / | / | 1.05 | / | / | / | / | / | /
CC(C)Cc1nc(N2CCC(C(N)=O)CC2)c2nnn(Cc3ccccc3)c2n1 | / | / | 0.37 | 0.507 | -0.254 | 0.201 | / | / | /
CCCCCSc1nnc2c(n1)OC(c1cccn1C)N(C(C)=O)c1ccccc1-2 (configuration not stated) | -4.4 | -3.3 | -0.147 | 2.69* | 0.588 | -1.16 | 5252 | 1472 | i
O=C(NCCc1ccccc1)c1cnn2c(C(F)F)cc(C3CC3)nc12 | 16.4 | 2.7 | 0.241 | 5.05* | 0.00373 | -0.42 | 12520* | 1540 | +
O=C(O)CCN1C(=O)C(=C2CCCCCC2)SC1=S | 2.3 | 3.6 | -0.419 | -0.716 | 0.0022 | -0.0288 | / | / | /
O=c1ccc(Oc2nc(N3CCOCC3)nc(N3CCOCC3)n2)nn1-c1ccccc1 | / | / | 0.49 | / | / | / | / | / | /
COc1ccc(CCN2C(=O)CC(C(N)=O)SC2=Nc2ccccc2)cc1OC (configuration not stated) | 5.8 | 10.2 | 1.55 | -0.132 | 0.849 | 0.656 | / | / | /
CCOc1ccc2[nH]c(=O)c(CN(Cc3ccco3)Cc3nnnn3Cc3ccccc3)cc2c1 | 2.7 | 2.4 | 1.05 | -0.331 | 2.85 | 0.0587 | / | / | /
O=C(NCc1ccco1)c1cnn2c(C(F)F)cc(-c3ccccc3)nc12 | 3.4 | 5.1 | -0.403 | 5.22* | -1.09 | -1.01 | 7604* | 1664 | +
O=C(CNC(=O)c1ccco1)OCc1c(F)cccc1Cl | 10.0 | 1.2 | 0.00533 | -0.0773 | -0.489 | 0.347 | / | / | /
COc1ncnc2sc(-c3ccccc3)cc12 | -2.0 | 1.0 | -0.283 | 2.8* | -0.00582 | -0.00156 | 10684* | 1684 | +
O=C(NCCCn1ccnc1)Nc1cccc2ccccc12 | / | / | 0.229 | / | / | / | / | / | /
N#Cc1nc(-c2ccco2)oc1NCc1cccnc1 | -9.0 | 0.7 | -0.0215 | 2.31 | -0.357 | 0.302 | / | / | /
CC(C)(C)n1nnnc1CN(Cc1cccnc1)Cc1ccccc1Cl | / | / | 0.00416 | / | / | / | / | / | /
Brc1cc2c(cc1Cn1c(-c3cncs3)nc3ccccc31)OCO2 | 10.5 | 5.3 | -0.0108 | 19.6* | 0.365 | 0.61 | 14624* | 1768 | +
